# Screens deposited in PubChem BioAssay by several laboratories.
# Compounds with a hit are over-represented: about 1.9% of the library has one in this group of screens.
# PP5 primary: PP5 phosphatase inhibitors, primary screen, biochemical, fluorescence; Serine/threonine-protein phosphatase 5 (Homo sapiens), P53041; purified PP5c, OMFP substrate fluorescence; inhibition, % at 6.7 µM; 0.18% of 320,000 active; AID 1987, 2009;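 active = inhibition above the campaign's mean inhibition across all tested compounds plus 3 SD, cut at about 9.5% in these data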
# PP1 inh: PP1-alpha phosphatase inhibitors, primary screen, counter-screen for PP5 inhibitor project, biochemical, fluorescence, OMFP substrate, single point. inhibition, % at 6.7 µM. Serine/threonine-protein phosphatase PP1-alpha catalytic subunit (Homo sapiens), P62136. purified PP1alpha. 0.9% of 320,000 active;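 active = inhibition above the mean inhibition of all tested compounds plus 3 SD, computed separately for each screening campaign, cut at about 15% in these data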
# Target sequence (P62136 whole entry, looked up): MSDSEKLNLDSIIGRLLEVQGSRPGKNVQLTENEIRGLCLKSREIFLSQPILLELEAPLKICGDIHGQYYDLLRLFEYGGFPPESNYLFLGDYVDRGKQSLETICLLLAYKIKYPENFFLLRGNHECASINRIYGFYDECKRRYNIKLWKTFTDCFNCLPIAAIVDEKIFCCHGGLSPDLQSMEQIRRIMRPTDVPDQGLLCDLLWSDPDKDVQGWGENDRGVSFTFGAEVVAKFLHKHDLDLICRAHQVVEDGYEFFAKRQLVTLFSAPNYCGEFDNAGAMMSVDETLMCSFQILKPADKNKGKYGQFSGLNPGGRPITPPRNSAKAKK
# ATG4B inh: ATG4B protease inhibitors, primary screen, biochemical, fluorescence, uHTS. Cysteine protease ATG4B (Homo sapiens), Q9Y4P1. ATG4B cleavage of LC3-PLA2, NBD-HPC fluorescence, 1 h. inhibition, % at 8.33 µM. 0.51% of 340,000 active; in the data active = inhibition above about 40%
# H9c2 protect: cardioprotection against H2O2-induced cell death, primary screen, uHTS, H9c2 cells, ATPLite luminescence; H9c2 cardiomyocytes, H2O2 injury protection, 2 h; 0.63% of 360,000 active; protection from H2O2 cell death, % at 20 µM; AID 588492, 2011;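 active = compounds giving at least 50% protection of heart cells from peroxide-induced death in the single-dose screen, raw or plate-pattern-corrected value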
# Hits are given with their value; i = inactive; nt = no result shown.
SMILES,PP5 primary,PP1 inh,ATG4B inh,H9c2 protect
O=C1N[C@H]2CC=C[C@H]2Nc2ccccc21,nt,nt,i,51
COc1cc(-c2cnc3c(NC=O)cc(-c4cccnc4)cn23)cc(OC)c1OC,nt,nt,nt,76.0
COc1cc(C(=O)N/N=C(\c2ccccc2)c2ccccn2)cc(OC)c1OC,i,i,i,78.0
CCN(CC)c1ccc(N=Cc2ccccc2[N+](=O)[O-])cc1,i,i,55.1,i
CN(C(=O)COC(=O)CSc1ccc(C(N)=O)cc1[N+](=O)[O-])C1CCS(=O)(=O)C1 (centres undefined),i,i,i,i
CSc1ncnc2c1ncn2CCCN(C)Cc1ccco1,nt,nt,nt,i
Cc1cc2cc(CNC(=O)C(C)Oc3ccccc3)ccc2n1C (centres undefined),i,i,i,i
CCOC(=O)c1c(NS(=O)(=O)Cc2ccccc2)sc2c1CCCC2,i,i,i,i
C[C@@H]1CN([C@@H](C)CO)C(=O)CCCn2nncc2CO[C@H]1CN(C)C(=O)NC1CCCCC1,nt,nt,nt,i
Cc1cccc(NC(=O)COc2cccc3c2CCNC3=O)c1,nt,nt,nt,59
O=C(NC1CCCCC1)C(c1ccc2ncccc2c1)N(Cc1ccco1)C(=O)c1ccc2c(c1)OCCO2 (centres undefined),i,i,i,56
CC1=C(C(=O)Nc2cccc(C(=O)NC3CCCC(C)C3C)c2)SCCO1 (centres undefined),i,i,i,i
Cn1c(CCCNC(=O)c2ccccc2)nc2ccccc21,i,i,i,i
O=C(c1cc(=O)[nH]c2ccccc12)N1CCN(S(=O)(=O)c2ccc3ccccc3c2)CC1,i,i,i,102.8
Cc1nn(-c2ccccc2)nc1C(=O)Nc1cccc(C(=O)NC2CC2)c1,nt,nt,nt,61
Cc1cc(-c2n[nH]c(=S)n2/N=C/c2ccc(Cl)c([N+](=O)[O-])c2)n[nH]1,i,i,i,i
O=C(CN1CCc2ccccc2C1)Nc1ccc(OC(F)(F)F)cc1,i,i,i,i
Cc1sc2nc(SCC(=O)N(C)C)[nH]c(=O)c2c1C,i,i,i,73
COc1ccc(/C=C/C(=O)NC(=S)NCc2ccccc2)cc1OC,i,15.5,i,i
Cc1ccc(N2CCN(C(=O)c3cc(COc4c(C)cccc4C)on3)CC2)c(C)c1,i,i,i,i
CCOc1ccc(-n2c(-c3ccccc3)nnc2-c2ccccc2)cc1,i,15.9,i,i
Cc1nc(SCC(=O)NCc2ccc(F)cc2)c2c(=O)n(C)c(=O)n(C)c2n1,i,i,i,53
COc1cc(-c2cnc3c(NC=O)cc(-c4ccsc4)cn23)cc(OC)c1OC,nt,nt,nt,56.1
Cc1ccccc1C1c2[nH]c3ccccc3c2C[C@H]2C(=O)N(c3ccccc3C(=O)NCCCN3CCOCC3)C(=O)N12 (some centres undefined),i,i,i,54.7
Cc1nnc(N2CCC(C(=O)NC3CCC(C)CC3)CC2)c2nn(-c3ccc(Cl)cc3)c(C)c12 (centres undefined),i,i,i,i
SMILES,PP5 primary,PP1 inh,ATG4B inh,H9c2 protect
N#Cc1ccccc1OCC(=O)Nc1nnc(C2CC2)s1,i,i,i,i
Nc1c(C(=O)Nc2ccc(Br)cc2)sc2nc(-c3ccco3)ccc12,i,16,i,i
COCCn1c(=S)[nH]c2cc(C(=O)N3CCc4ccccc43)ccc2c1=O,i,i,i,i
C=CCn1c(SCC(=O)Nc2cc(C)on2)nc2sc3c(c2c1=O)CCCC3,i,i,i,i
Cc1ccc(S(=O)(=O)Nc2cccc(-c3ccc(N4CCCCCC4)nn3)c2)cc1C,i,17.1,i,i
COc1cccc(-c2nc3c(c(SCC(=O)N4CCOCC4)n2)Cc2c(CO)cnc(C)c2O3)c1,i,i,i,71.9
Cc1cccc(OCC(=O)NCC(=O)N/N=C/c2cc(Br)cc(Br)c2O)c1,i,i,i,59
COc1ccccc1-c1nc2c(c(SCC(=O)N3CCCCC3)n1)Cc1c(CO)cnc(C)c1O2,i,i,i,i
Cc1sc2nc(CSCC(=O)N(C)CC(=O)Nc3ccc(F)cc3)[nH]c(=O)c2c1C,i,i,i,54
Nc1c(C(=O)Nc2ccc(F)cc2)sc2nc(-c3ccco3)ccc12,i,16,i,i
COc1ccccc1N1C(=O)CC(N2CCN(c3ccc([N+](=O)[O-])cc3)CC2)C1=O (centres undefined),i,i,i,i
CCC1(C)Cc2c(sc3nc(NN)n(C)c(=O)c23)CO1 (centres undefined),i,i,i,51
O=C(COC(=O)c1ccc(Cl)nc1)NCCc1ccccc1,nt,nt,i,i
COc1ccc(OC)c(Nc2nnc(C)c(=O)[nH]2)c1,i,i,i,nt
CCCN1C(=O)/C(=C/c2c(N3CCNC(=O)C3CC(=O)OCC)nc3c(C)cccn3c2=O)SC1=S (centres undefined),i,i,i,63.4
O=C(N/N=C/c1ccncc1)c1cc(C2CC2)nc2ccccc12,i,i,i,i
CC1(C(=O)Nc2cccc3c2CCCC3)CCN1C(=O)Cc1ccccc1Cl (centres undefined),nt,nt,nt,i
CCCc1[nH]c2ccc(C(=O)OC)cc2c1CCC,i,i,i,i
Oc1ccccc1O,i,i,i,66
Cc1cc(O)c(C=Nc2ccc(N3CCOCC3)cc2)c(C)c1Cl,i,i,i,83.1
O=C(c1ccco1)N(CCC(c1ccccc1)c1ccco1)Cc1ccco1 (centres undefined),i,17,i,i
CCCN=Cc1c(CCC)[nH]n(-c2nc3ccccc3s2)c1=O,i,i,i,i
COc1cccc(NC(=O)COc2cccc3c2CCNC3=O)c1,i,i,i,56
Cc1sc2nc(CSCC(=O)Nc3ccc(C(F)(F)F)cc3)[nH]c(=O)c2c1C,i,i,i,i
O=C(NCCN1CCOCC1)C1CC(=O)N(c2cccc(C(F)(F)F)c2)C1 (centres undefined),nt,nt,i,i
SMILES,PP5 primary,PP1 inh,ATG4B inh,H9c2 protect
CCOc1cc(/C=C(\C#N)C(=O)Nc2cccc(C(=O)O)c2)cc(Br)c1OC(=O)c1ccc(OC)cc1,i,17.4,i,i
CC(NC(=O)CSc1nc(C2CC2)n(-c2ccccc2)n1)c1ccco1 (centres undefined),i,i,i,i
COCC(=O)N1C[C@H]2CON(C)[C@H]2C[C@H]1c1cccc(-c2ccc(C#N)cc2)c1,nt,nt,i,i
Cc1ccc(NC(=O)C2CCN(S(=O)(=O)c3ccc4c(c3)OCCO4)CC2)c(O)c1,i,i,i,i
O=C(c1ccco1)N1CCN(C(=O)c2cc(-c3ccncc3)nc3ccc(Br)cc23)CC1,i,i,i,53
Cc1cccc(NC(=O)CNC(=O)CCc2nc3sc4c(c3c(=O)[nH]2)CCCC4)c1C,i,i,i,i
CCc1ccc(C(C#N)=CC=Cc2ccccc2)cc1,nt,nt,nt,i
O=c1c2ccccc2nc(SCc2nnc(-c3ccccc3Br)o2)n1-c1ccccc1,i,i,45.1,i
